Measured values taken from PubChem BioAssay AID540303 (National Center for Advancing Translational Sciences (NCATS), 2011).
The campaign covered roughly 330,000 compounds. About 1,000 (0.3%) were called active. Where a call stands in place of a potency, no number is given. Another 3% or so got no clear call; they are omitted. Calls follow the shape of the dose curve; as a rule, active = well fitted inhibition curve with a large enough effect; inconclusive = small, poorly fitted or top-dose-only effect; inactive = no such curve, though single readings can be large or run the other way; tested in mouse RAW 264.7 cells. The full list was thinned out, with actives kept by preference.

Experiment: qHTS for Inhibitors of Cell Surface uPA Generation; also: nearly all actives have a fitted effect of over 55% in size
Details: cell surface uPA generation assay; series mostly up to 38.3 µM
Outline: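 Murine RAW 264.7 cells are treated for 24 h with compound up to 38.3 uM final. Cell ATP, measured by ATP-Lite, remains high if blocking the uPA cascade prevents LF from reaching the cytoplasm.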
Potency is read from the fitted curve at half-maximal effect.

| SMILES | Potency |
| --- | --- |
| COc1ccc(-c2cn3ccc(C)cc3n2)cc1 | 1 µM (active) |
| NC(=O)c1ncn([C@@H]2O[C@H](CNCc3cnc(N4CCOCC4)s3)[C@@H](O)[C@H]2O)n1 | inactive |
| CC(=NNC(=S)N1CCCCCC1)c1ccccn1 | inactive |
| Nc1ccc2[nH]c(=S)sc2c1 | inactive |
| O=C(NCc1ccc2c(c1)OCO2)c1cc([N+](=O)[O-])ccc1N1CCOCC1 | 2.82 µM (active) |
| Cc1ccc2nc(-c3ccc(Br)cc3)cn2c1 | 2.82 µM (active) |
| COC(=O)C(C)Oc1ccc2c(c1)O/C(=C\c1cccc(Br)c1)C2=O (stereo not given) | inactive |
| Cc1cccc(-n2ncc(Cl)c(Cl)c2=O)c1 | 10 µM (active) |
| CC(=O)c1cccc(-c2ccc(CN3C(CC(C)C)C(=O)N(Cc4cn(CC5CCCCC5)nn4)CCS3(=O)=O)cc2)c1 (stereo not given) | inactive |
| CCN(CC)S(=O)(=O)c1cccc(NC(=O)c2ccc(S(=O)(=O)N3CCCC3)cc2)c1 | inactive |
| Cc1ccc(OCCNC(=O)c2cccc(S(=O)(=O)N3CCN(Cc4ccccc4)CC3)c2)cc1 | inactive |
| Oc1ccc(Br)cc1/C=N/Nc1ccccn1 | 2.82 µM (active) |
| COc1ccc(C(=O)O/N=C(\N)c2ccccn2)cc1[N+](=O)[O-] | inactive |
| Oc1ccc(/C=N/Nc2ccc(C(F)(F)F)cn2)cc1O | inactive |
| CCc1c(Nc2ccccc2C)nc(N)[nH]c1=O | inactive |
| Cc1c(/C=N/N2C(=O)C3C4C=CC(C4)C3C2=O)c2ccccc2n1C (stereo not given) | inactive |
| COc1ccc2c(c1)c(=Cc1ccc(N(C)C)cc1)c1cc(-c3ccccc3)[n+](C)n12 | inactive |
| CN(C)CCNC(=O)c1ccc(Cl)c2cc3ccccc3nc12 | inactive |
| COc1ccc(-c2cn3cccnc3n2)cc1 | inactive |
| COc1ccc(C(=O)CC(=O)C(=O)Nc2cc([N+](=O)[O-])ccc2OC)cc1 | inactive |
| CC/C(=C(/c1ccccc1)c1ccc(OCC[N+](C)(C)C)cc1)c1ccccc1 | inactive |
| CCN1CCN(CCNC(=O)c2ccc(/C=C3/Sc4ccccc4N(Cc4cccc(C)c4)C3=O)cc2)CC1 | 6.31 µM (active) |

| SMILES | Potency |
| --- | --- |
| O=[N+]([O-])c1cc2ccccc2nc1-c1ccccc1 | inactive |
| Cc1ccc2c(c1)C1CN(C)CCC1N2S(=O)(=O)c1ccc(Oc2ccc([N+](=O)[O-])cc2)cc1 (stereo not given) | 8.91 µM (active) |
| NS(=O)(=O)c1cccnc1Nc1cccc(Cl)c1 | inactive |
| Nc1ccc2c(c1)C(=Cc1cccnc1)c1ccccc1-2 | inactive |
| O=c1ccn([C@@H]2O[C@H](CNS(=O)(=O)c3cc4ccccc4s3)[C@@H](O)[C@H]2O)c(=O)[nH]1 | inactive |
| COc1cccc(C=CC(=O)C=CC=Cc2ccccc2)c1 | inactive |
| O=C(CC(=O)c1cccnc1)c1ccccc1 | inactive |
| O=C(NNC(=O)c1ccccc1O)c1ccccc1O | inactive |
| NC(CSC1(c2ccccc2)c2ccccc2-c2ccccc21)C(=O)O (stereo not given) | inactive |
| COc1ccc2c(C(=O)c3ccc(C)cc3)n(CCC(N)=O)[n+]([O-])c2c1 | inactive |
| COc1cc(SC)ccc1C(=O)Nc1nc(C)cs1 | 0.891 µM (active) |
| CC(=O)N1CCc2ccc(N)cc21 | inactive |
| CCCOc1ccc(Cn2ccnc2)cc1[N+](=O)[O-] | inactive |
| COc1cccc(/C=C/C(=O)Nc2ccc3c(c2)OCCO3)c1 | 2.82 µM (active) |
| CN(C(=O)c1cc2c(=O)n3ccccc3nc2s1)C1CCCCC1 | inactive |
| Cn1c(CCN2CCCCCC2)nc2cc(NC(=O)Nc3ccccc3)ccc21 | inactive |
| N#CC1=C(N)Oc2cc(N)ccc2C1c1ccccc1 (stereo not given) | inactive |
| OC(CNCc1ccc2c(c1)OCO2)COc1ccccc1 (stereo not given) | inactive |
| COc1cc(C(=O)CCc2ccc3c(c2)OCO3)cc(OC)c1OC | inactive |
| OCCCNc1nc(-c2ccccc2)c2cc(Cl)ccc2n1 | inactive |
| O=C(NN=Cc1ccccc1)c1ccccc1 | inactive |
| Cc1ccc(S(=O)(=O)n2oc(=O)c(C3CCCCC3)c2N)cc1 | inactive |

| SMILES | Potency |
| --- | --- |
| Cc1ccc2c(c1)C1CN(C)CCC1N2S(=O)(=O)c1cccc(F)c1 (stereo not given) | inactive |
| O=C(/C=C\c1ccc2c(c1)OCO2)NC1(C(=O)Nc2ccc3c(c2)OCCO3)CCCCC1 | inactive |
| NC1=NOC(=O)C1C1CCCCC1 (stereo not given) | inactive |
| C[C@]12CCC(=O)C=C1C=CC1C2CC[C@@]2(C)C1CC[C@@]21CCC(=O)O1 (stereo not given in full) | inactive |
| CC(NC(=O)c1ccccc1)C(=O)OCC(=O)Nc1cccc(S(=O)(=O)N2CCCC2)c1 (stereo not given) | inactive |
| COc1ccc(-c2nnc(-c3ccc4ccccc4c3)o2)cc1 | inactive |
| COc1cc(/C=C2\Oc3ccc(C#Cc4ccc(O)cc4)cc3C2=O)cc(OC)c1 | 4.47 µM (active) |
| Cc1c(/C=N\NC(=O)c2cc3ccccc3o2)c2ccccc2n1C | 3.55 µM (active) |
| COc1cccc2c1C(=O)c1c(O)c3c(c(O)c1C2=O)CC(O)(C(C)=NNC(=O)c1ccc(Cl)c(Cl)c1)CC3OC1CC(N)C(O)C(C)O1 (stereo not given) | inactive |
| CC1CCN(c2ccc(C(=O)NCc3ccc4c(c3)OCO4)cc2[N+](=O)[O-])CC1 | inactive |
| CCOC(=O)c1ccccc1OC(=O)Oc1ccccc1C(=O)OCC | inactive |
| S=C(Nc1ccccc1)Nc1ccc2ccccc2c1 | inactive |
| COC(=O)c1ccc(NCc2cc(O)ccc2O)cc1 | inactive |
| C=CCN(C(=O)Nc1ccc2c(c1)nc(C)n2C)c1ccccc1 | inactive |
| NNc1cccc(C=Cc2ccccc2)cc1=O | inactive |
| CC(Nc1ccc([N+](=O)[O-])cc1[N+](=O)[O-])c1ccccc1 (stereo not given) | inactive |
| CN(O)C(=S)c1ccccc1 | inactive |
| Cc1cccc(N2C(=O)c3cccnc3C2=O)c1 | inactive |
| Cc1ccc(OCC(=O)OC(C)CN(C)Cc2ccccc2)cc1 (stereo not given) | inactive |
| O=C(CNC(=O)[C@@H]1Cc2ccccc2CN1)NC1CCCCC1 | inactive |
| Cc1c[n+]([O-])ccc1[N+](=O)[O-] | inactive |
